The source of these data is PubChem BioAssay (NCI).

This is part of a sample that, as a whole, favours compounds with a hit. Of some 83,000 tested, about 20% had one in any assay.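 Note: values are percent growth. 100 is the growth of untreated cells, values between 100 and 0 indicate rising inhibition; between -100 and 0 indicates cell death.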 Values without a mark were called inactive. Active and inactive are the calls of the source.

For the assay, the system named is A498 renal. The experiment in a line: NCI-60 one-dose screen, 48 h (100 = growth as untreated, 0 = no growth, -100 = all killed). As to conditions: 10 µM unless noted. Here is the method: Growth inhibition of the A498 human tumor cell line is measured as a screen for anti-cancer activity. Cells are grown in 96 well plates and exposed to the test compound for 48 hours. Compounds are tested at a single concentration, which is 10^-5 M for most compounds. The reported endpoint is percent growth (GI% or GIPRCNT), where numbers from 0 - 100% represent growth inhibition, and numbers from -100% - 0 represent cell death. For example, a value of 40 represents 60% growth inhibition. A value of 0 means no net growth occurred over the course of the experiment. A value of -40 indicates 40% of cells at the beginning of the experiment died by the end of the experiment. A value of -100 means all cells are dead at the end of the experiment.
NCI-60 Human Tumor Cell Lines Screen was performed using the standard one-dose NCI protocol, which is described in more detail at https://dtp.cancer.gov/discovery_development/nci-60/default.htm.
Compounds with GIPRCNT values below 10 were considered active. Activity score was based on GIPRCNT using the following formula: […]
Score is 0 for GIPRCNT values of 100 or above, 50 for GIPRCNT values of 0, and 100 for GIPRCNT values of -100.
`Cc1ccccc1NC(=O)c1sc2nc(C)c(C(C)O)cc2c1N` (stereo not given): the growth is 47.9%.

`CC(C)(C)c1ccc2oc(=O)n(SC(Cl)(Cl)Cl)c2c1`: the growth is 109%.

As to `COc1ccc(C2N(c3cc(OC)c(OC)c(OC)c3)C(=O)C2(F)F)cc1F` (stereo not given), the growth was 97.8%.

With `C=CCn1c(SCC(=O)Nc2ccc(C(=O)/C=C/c3ccc(Cl)cc3)cc2)nnc1-c1cc(OC)c(OC)c(OC)c1`, the growth was 82.5%.

As for `Nc1c(C(=O)Nc2ccccn2)sc2nc3c(cc12)C(=O)CCC3`, the growth is 2.05% (active).

As for `O=C(O)c1ccc(-n2cc(/C=N/Nc3ccc(Cl)cc3Cl)c(-c3ccccc3)n2)cc1`, the growth is 108%.

Take `Oc1ccccc1-c1nc2c3ccccc3c3ccccc3c2o1`: the growth is 114%.

Regarding `Nc1ccccc1NC(=O)c1ccc(CSc2nc(N3CCOCC3)c3cccn3n2)cc1`, the growth was -12.1% (active).

`CC1(C)Cc2c(Br)c(Br)c(Br)c(OCC(O)CN3CCOCC3)c2O1` (stereo not given): the growth is 84.3%.

With `Oc1c(CCl)cc(Cl)cc1Cc1cc(Cl)cc(Cc2cc(Cl)cc(CCl)c2O)c1O`, the growth was -4.67% (active).

Regarding `CN(CCC#N)C(=O)Nc1ccccc1`, the growth was 90.4%.

For `O=C(O)c1cn(C2CC2)c2cc(N3CCN(Cc4nnc(Nc5ccccc5)o4)CC3)c(F)cc2c1=O`, the growth was 92.2%.

Turning to `CCCCc1n(Cc2ccc3ccccc3c2)c2ccccc2[n+]1Cc1ccc2ccccc2c1`, the growth is -92.7% (active).

With `CC(C)NS(=O)(=O)c1cccc(-c2ccc3c4c(n(CCCN(C)C)c(=O)c3c2)-c2ccccc2C4=O)c1`, the growth was 83.3%.

With `CC[C@]12C=CCN3CC[C@@]4(c5ccc(OC)cc5N(C)[C@H]4[C@@](O)(C(=O)OC)[C@@H]1OC(=O)CCC(=O)O[C@H]1CC[C@H]4[C@@H]5CC[C@H]6CC(=O)CC[C@]6(C)[C@H]5CC[C@]14C)[C@@H]32`, the growth was 12.3%.

Take `Cc1c(Cl)cccc1NC(=O)c1sc2nc3c(cc2c1N)COCC3`: the growth was 18.1%.

On to `CCOC(=O)c1sc(/N=C2\NC(=O)/C(=C/c3ccc(N4CCN(C)CC4)cc3)S2)nc1C`, for which the growth was 111%.

Regarding `CSc1nc(-c2ccc(F)cc2)c(C#N)c(N2CCOCC2)n1`, the growth is 74.4%.

Regarding `Nc1cccc(C(=O)Nc2ccc3c(O)c(N=Nc4ccc(N=Nc5ccc(S(=O)(=O)O)cc5)cc4)c(S(=O)(=O)O)cc3c2)c1`, the growth was 105%.

As for `O=C(Nc1ccccc1)NS(=O)(=O)c1c[nH]c(=S)[nH]c1=O`, the growth is 112%.

With `CCc1c(C(=O)N[C@@H](C(=O)OCc2ccccc2)C(C)O)[nH]c2ccc(Cl)cc12` (stereo not given in full), the growth was 67.7%.

Take `Cc1nc2sc(C(=O)Nc3ccccc3)c(N)c2cc1C(C)O` (stereo not given): the growth was 36.3%.

With `C=C1C(=O)O[C@H]2[C@H]1CC/C(COC(=O)c1cccnc1)=C\CC[C@@]1(C)O[C@@H]21`, the growth is 102%.

`CCN(CC)CC#CCOC(=O)[C@]1(C)CCC[C@]2(C)[C@H]3C[C@H]4C(C(C)C)=C[C@]3(CC[C@H]21)[C@@H]1C(=O)CCC(=O)[C@@H]14`: the growth was 102%.

Turning to `OCCNc1nc(NCCO)nc(Nc2ccc(C3=NN(c4cc(Cl)cc(Cl)c4)C(c4ccc(Cl)cc4)C3)cc2)n1` (stereo not given), the growth was 71.2%.

In the case of `CCOC(=O)c1c(-c2ccc(O)cc2)c(C#N)c2c(C#N)c(N)nn2c1N`, the growth is 34.9%.

On to `O=C1NC(SCc2ccc(F)cc2)=N/C1=C/c1cccc(OCc2ccc(Cl)cc2)c1`, for which the growth is -5.28% (active).

For the molecule `C=C1C(=O)O[C@H]2[C@H]1CC/C(COC(=O)c1cccnc1N)=C\CC[C@@]1(C)O[C@@H]21`, the growth is 33.8%.

With `O=C1C(=O)c2c(nc3ccc(Br)cn23)-c2ccccc21`, the growth is 39.4%.

As for `CC1CCN(CCCCCOc2ccc3oc4ccccc4c(=O)c3c2)CC1`, the growth is 74.4%.

With `CCCCCCC/C=C/[C@H]1O[C@]23C(=O)C[C@@]4(C[C@@H](OC5OC(CO)C(O)C(O)C5O)C[C@@H]4[C@H]2C=C1C)OC3=O` (stereo not given in full), the growth was 70.1%.

In the case of `CCOC(=O)/C(=C/c1c(-c2ccccc2)[nH]c2ccccc12)C(=O)c1ccc(Cl)cc1`, the growth is 73.7%.

On to `O=C1Nc2ccccc2C12C=C(c1ccccc1)Nc1c2c(-c2ccccc2)nn1-c1ccccc1` (stereo not given), for which the growth was 75.6%.

With `COc1ccc(C2CC(c3ccc(OC)cc3O)=NN2c2ccc(S(N)(=O)=O)cc2)cc1` (stereo not given), the growth was 71.2%.

On to `Cc1cccc(C)c1NC(=O)CN(CC(C)C)CC(O)COc1ccccc1` (stereo not given), for which the growth was 63.8%.

In the case of `C=C(C)[C@@H]1CC[C@]2(C(=O)N=C=S)CC[C@]3(C)[C@H](CC[C@@H]4[C@@]5(C)CCC(=O)C(C)(C)[C@@H]5CC[C@]43C)[C@@H]12`, the growth was 25.3%.

In the case of `NC(N)=NC(N)=Nc1cc2ccccc2c2ccccc12`, the growth was 26%.

Turning to `Nn1c(SCC(=O)Nc2ccc(Cl)cc2)nnc1-c1cc(F)c(Cl)cc1Cl`, the growth is 65.2%.

On to `Cc1cccc2nc3c(n12)C(=O)C(=O)c1ccccc1-3`, for which the growth was 81.3%.

On to `O=C1NC(c2ccc(F)cc2)N=C2C(c3ccccc3)=NOC12` (stereo not given), for which the growth was 104%.
